High-throughput results as filed in PubChem BioAssay.
An excerpt weighted towards active compounds, which were near 3.7% of everything screened.
BRCA1 expr up: increases BRCA1 expression; MCF7-BRCA1-FFLuc reporter, luminescence, 48 h; response scale: scaled: vehicle 0%, 10 µM genistein 100%; Potency, µM (doses to about 46.1 µM), inactives show at the highest dose activation, most hits filed as activators; actives 1.1% (n = 380,000); further: potency means the concentration at half of the fitted maximal effect; nearly all actives have a fitted effect of over 80% in size
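MCF7 cells carrying a BRCA1-firefly luciferase reporter (2000 cells/well, phenol-red free MEM) were attached for 2 h at 37 °C, then given compounds for 48 h. Luminescence was read 15 min after luciferase reagent; activity normalized to genistein (10 microM) and DMSO.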
B2AR arrestin: recruits beta-arrestin to the human beta2-adrenergic receptor; P07550; beta-arrestin recruitment to beta2AR, cell-based reporter; Potency, µM (top dose mostly 46.1 µM), inactives show at the top dose activation, most hits filed as activators; actives 0.02% (n = 330,000); AID 492947;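 further: potency means the concentration at half of the fitted maximal effect; 0% = DMSO controls and full agonism = EC100 isoproterenol or metaproterenol; nearly all actives have a fitted effect of over 65% in size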
Target sequence (P07550 whole entry, looked up): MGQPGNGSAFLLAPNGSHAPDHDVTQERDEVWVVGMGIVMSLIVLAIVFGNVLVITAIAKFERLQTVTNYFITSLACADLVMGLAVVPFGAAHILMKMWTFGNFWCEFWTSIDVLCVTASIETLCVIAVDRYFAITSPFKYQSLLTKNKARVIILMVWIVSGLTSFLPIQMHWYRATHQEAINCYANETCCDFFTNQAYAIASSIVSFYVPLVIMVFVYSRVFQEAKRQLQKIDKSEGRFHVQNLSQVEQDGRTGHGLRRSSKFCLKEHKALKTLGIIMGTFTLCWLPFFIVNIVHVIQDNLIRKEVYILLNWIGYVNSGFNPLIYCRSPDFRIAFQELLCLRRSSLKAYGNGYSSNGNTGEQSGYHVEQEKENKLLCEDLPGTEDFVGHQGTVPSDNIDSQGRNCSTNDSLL
RGS4 inhibitor: inhibitors of human regulator of G protein signaling 4; P49798; Potency, µM (titrated, usually from 114 µM), for inactives: at the top dose activity change, negative = inhibition, actives largely listed as inhibitors; AID 504845; Transcreener GDP fluorescence polarization, RGS4-accelerated GTP hydrolysis; actives 0.039% (n = 390,000); further: potency means the concentration at half of the fitted maximal effect; on the % scale 0 is the no-effect control and ±100 the full control effect; nearly all actives have a fitted effect of over 75% in size
Target sequence (P49798 whole entry, looked up): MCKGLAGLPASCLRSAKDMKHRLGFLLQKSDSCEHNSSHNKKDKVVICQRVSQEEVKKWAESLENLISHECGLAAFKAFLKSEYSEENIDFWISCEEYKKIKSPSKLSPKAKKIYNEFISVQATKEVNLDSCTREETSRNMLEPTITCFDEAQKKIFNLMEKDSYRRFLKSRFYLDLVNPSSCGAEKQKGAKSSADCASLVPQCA
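MLSMR compounds (23 nl, pin-transferred) preincubated 10 min at room temperature with a 500nM (2x) first reagent, then RGS4 at 900nM (2x) plus Transcreener GDP mix added; fluorescence polarization (620/688 nm) read before and after 90 min at 30 °C.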
D3 ag: activates the human D3 dopamine receptor. P35462. D3R DiscoveRx beta-arrestin cells, luminescence, 90 min. max activation, %. actives 0.58% (n = 410,000). AID 652048; in the data active means max activation above about 30%; further: 0% is about no effect
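Cells at 1500/well, incubated overnight, then treated with pinned compounds (dopamine as control) for 90 min at 37 degrees C. DiscoveRx reagent added for 30 - 60 minutes at room temperature; luminescence read.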
PTHR1 ag: PTHR1 (human) receptor agonism. Q03431. HEK293 GP2 PTHR1 cells, GloSensor cAMP luminescence, 1 h. Potency, µM (highest dose often 115 µM), for the others: at the highest dose activation, usual class: activators. actives 0.075% (n = 410,000); further: potency means the concentration at half of the fitted maximal effect; nearly all actives have a fitted effect of over 55% in size
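HEK-293-derived GP2 cells expressing PTHR1 and a GloSensor cAMP reporter, 3,000/well, plated overnight, given luciferin plus IBMX (each 0.5 mM as added) for 1 h at 37 °C, then compound for 1 h at 37 °C. Luminescence was read after 15 min at room temperature.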
DRD3 antagonist: antagonists of human D3 dopamine receptor; D3R cells, DiscoveRx beta-arrestin luminescence, antagonist mode; hits give low values; max response, negative = inhibition, %; actives 2.5% (n = 360,000); in the data active means max response below about -50%; inconclusive means no clear call, values can overlap the other calls; further: on the % scale 0 is the no-effect control and ±100 the full control effect
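Cells expressing the human receptor were seeded at 1500 cells/well, incubated overnight at 37 degrees C in 5% CO2, then exposed to library compounds with dopamine controls for 90 minutes at 37 degrees C before luminescent detection.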
* hit, by the source's call; ! = a repeat was not active; [ ] = remark or other dose. Unless noted, the call rests on the fitted dose curve; in most records, active means well fitted curve in the direction sought with a large enough effect; inconclusive means small, poorly fitted or top-dose-only effect, or another doubt; inactive means no such curve, though single readings can be large; an effect the other way counts as inactive or inconclusive.

Results for Cc1ccc(-c2cc(C(F)(F)F)n3ncc(C(=O)O)c3n2)cc1 ?
BRCA1 expr up: -19%; B2AR arrestin: -1%; RGS4 inhibitor: -2%[11.4 µM]; D3 ag: 5; PTHR1 ag: inactive; DRD3 antagonist: 0

Results for O=C(O)c1ccc(CNCc2cccc(Cl)c2)cc1 ?
BRCA1 expr up: -2%; B2AR arrestin: -1%; RGS4 inhibitor: 4%; D3 ag: -2; PTHR1 ag: inactive; DRD3 antagonist: 6

How did CCCCC[C@@H](C)N1C[C@H](COCc2ccccc2)Oc2cc(N3CC[C@H](O)C3)ccc2S1(=O)=O do in these assays?
BRCA1 expr up: -65%; D3 ag: 4; PTHR1 ag: inactive; DRD3 antagonist: 19

What do the screens show for `CCCc1cc(=O)oc2cc(C)cc(OC(C)C(=O)NCc3ccncc3)c12` (stereo unspecified)?
BRCA1 expr up: -14%; B2AR arrestin: 0%; RGS4 inhibitor: -21%[56.9 µM]; D3 ag: -1; PTHR1 ag: -7%; DRD3 antagonist: 1

Results for O=C(NNc1c2ccccc2nc2ccccc12)c1cccc(O)c1 ?
BRCA1 expr up: 29%; B2AR arrestin: -1%; RGS4 inhibitor: 5%; D3 ag: -4; PTHR1 ag: -23%; DRD3 antagonist: -29

Results for CCOC(=O)C1CCCN(C(=O)c2cc3c(C)nc4ccccc4c3o2)C1 (stereo unspecified) ?
BRCA1 expr up: -24%; B2AR arrestin: 0%; RGS4 inhibitor: 8%; D3 ag: 38*; PTHR1 ag: inactive; DRD3 antagonist: 39

What do the screens show for `COc1ccc(OC)c(CN2CCN(Cc3cccc4ccccc34)CC2)c1`?
BRCA1 expr up: -36%; B2AR arrestin: 0%; RGS4 inhibitor: -31%; D3 ag: -1; PTHR1 ag: -11%; DRD3 antagonist: -54*

Results for COc1ccc(NC(=O)c2ccc3[nH]c(C)c(C)c3c2)c(OC)c1 ?
BRCA1 expr up: 18%; B2AR arrestin: 0%; RGS4 inhibitor: -15%; D3 ag: -17; PTHR1 ag: -30%; DRD3 antagonist: -53*

Results for CCOc1ccccc1N1CC(C(=O)NC2CCCCCC2)CC1=O (stereo unspecified) ?
BRCA1 expr up: -2%; B2AR arrestin: 1%; RGS4 inhibitor: -3%; D3 ag: -10; PTHR1 ag: -18%; DRD3 antagonist: 5

What do the screens show for `CC(C)c1nnc(NC(=O)c2nc(S(=O)(=O)Cc3ccccc3F)ncc2Cl)s1`?
BRCA1 expr up: -51%; B2AR arrestin: 0%; RGS4 inhibitor: -17%; D3 ag: -6; PTHR1 ag: -33%; DRD3 antagonist: -51*

How did Cc1nn(CCOc2ccccc2)c(=O)n1-c1c(F)cccc1F do in these assays?
BRCA1 expr up: 5.6µM*; B2AR arrestin: 0%; RGS4 inhibitor: 10%; D3 ag: 6; PTHR1 ag: -43%[57.5 µM]; DRD3 antagonist: 4

Results for CC(=O)c1sc(NC(=O)Cc2c(F)cccc2Cl)nc1C ?
BRCA1 expr up: 2%; B2AR arrestin: 0%; RGS4 inhibitor: 8%; D3 ag: -3; PTHR1 ag: inactive; DRD3 antagonist: -7

How did O=C(Nc1nnc(SCc2ccc(F)cc2)s1)c1ccccn1 do in these assays?
BRCA1 expr up: 8%; B2AR arrestin: 6%; RGS4 inhibitor: -25%; D3 ag: -26; PTHR1 ag: -19%; DRD3 antagonist: -66*

How did C#Cc1ccc([C@H]2C=C(C(=O)OCC=C)O[C@@H](OCC)[C@@H]2CCCO)cc1 do in these assays?
BRCA1 expr up: 0%; B2AR arrestin: 0%; RGS4 inhibitor: 6%; D3 ag: 62*; PTHR1 ag: -13%; DRD3 antagonist: 64

How did Cc1cnc(C)c(N2CCN(Cc3nc(-c4cccc(F)c4F)oc3C)CC2)n1 do in these assays?
BRCA1 expr up: -17%; B2AR arrestin: -1%; RGS4 inhibitor: -5%[56.9 µM]; D3 ag: -10; PTHR1 ag: inactive; DRD3 antagonist: -22

How did Cc1ccc(C2NC(=O)c3c(sc4c3CCN(C)C4)N2)s1 (stereo unspecified) do in these assays?
BRCA1 expr up: 61%; B2AR arrestin: 0%; RGS4 inhibitor: -37%; D3 ag: -25; PTHR1 ag: inactive; DRD3 antagonist: -55*

What do the screens show for `CCCC1CCC(c2ccc(OCC)cc2)=CC1=O` (stereo unspecified)?
BRCA1 expr up: 8.9µM*; B2AR arrestin: -1%; RGS4 inhibitor: -17%; D3 ag: -8; PTHR1 ag: -36%; DRD3 antagonist: 10

What do the screens show for `COc1ccc(NC(=O)CCN2CCCCCC2)c(OC)c1`?
BRCA1 expr up: -6%; B2AR arrestin: 0%; RGS4 inhibitor: 10%; D3 ag: -24; PTHR1 ag: -12%[57.5 µM]; DRD3 antagonist: -55*

How did CCN(CC)CCCNC(=S)N1CCN(c2nc(-c3ccc(F)cc3)cs2)CC1 do in these assays?
BRCA1 expr up: -76%; B2AR arrestin: 0%; RGS4 inhibitor: -41%; D3 ag: -7; PTHR1 ag: 0%; DRD3 antagonist: -52*

Results for Cc1cc(Br)ccc1OCCCCNC(C)(C)C ?
BRCA1 expr up: -19%; B2AR arrestin: 0%; RGS4 inhibitor: inconclusive; D3 ag: 1; PTHR1 ag: inactive; DRD3 antagonist: -66*

What do the screens show for `N#C/C(=C\c1cccn1S(=O)(=O)c1ccccc1)S(=O)(=O)c1ccc(F)cc1`?
BRCA1 expr up: -1%; D3 ag: -5; PTHR1 ag: inactive; DRD3 antagonist: -24

Results for CCOc1ccccc1NC(=O)COC(=O)CCOc1cc(C)ccc1C ?
BRCA1 expr up: -12%; B2AR arrestin: 0%; RGS4 inhibitor: -19%; D3 ag: -9; PTHR1 ag: inactive; DRD3 antagonist: -16

Results for C=CCc1ccccc1OCC(O)CN1CCN(Cc2ccc3c(c2)OCO3)CC1 (stereo unspecified) ?
BRCA1 expr up: -13%; B2AR arrestin: -1%; RGS4 inhibitor: -9%; D3 ag: -7; PTHR1 ag: -7%[57.5 µM]; DRD3 antagonist: -89*!

How did CC1(C)C2CCC1(C)C(NC(=O)COC(=O)c1ccc(S(C)(=O)=O)c([N+](=O)[O-])c1)C2 (stereo unspecified) do in these assays?
BRCA1 expr up: -69%; RGS4 inhibitor: -31%

How did Cc1ccc(C2CCN(C(=O)Nc3ccc(Cl)cc3)C2)cc1 (stereo unspecified) do in these assays?
RGS4 inhibitor: -4%; D3 ag: 5; PTHR1 ag: -42%

What do the screens show for `Cc1ccc(C(=O)C2=C(O)C(=O)N(Cc3ccccc3)C2c2cccnc2)o1` (stereo unspecified)?
BRCA1 expr up: 0%; B2AR arrestin: 0%; RGS4 inhibitor: -14%; D3 ag: 11; PTHR1 ag: -7%[57.5 µM]; DRD3 antagonist: 31

What do the screens show for `O=C(O)Cn1cc(C(=O)C2CC2)c2ccccc21`?
BRCA1 expr up: 5%; B2AR arrestin: -1%; RGS4 inhibitor: -21%; D3 ag: 2; PTHR1 ag: inconclusive; DRD3 antagonist: -9
